Measured values published in PubChem BioAssay AID1159580 (chemical genetic matrix, 2015).
In all, about 5,500 compounds went through this assay and about 2,000 (36%) were called active. Roughly 18% stayed inconclusive and do not appear here. Cut-off read from the data, not from the text of the source: active = normalized growth mostly below about 0.91 (no sharp cut-off); inconclusive = no clear call, values can overlap the other calls; inactive = mostly above about 0.92. Some of the results follow.

Assay: chemical genetic growth profiling, strain panel (AID 1159580);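 note: tested at 20 µM; growth read once vehicle control cultures reached saturation at 30 °C; 1 = growth at the plate median or of vehicle wells; lower values mean less growth of the strain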
Settings: S. cerevisiae deletion strains, growth OD

Measured: normalized growth

CCCOc1ccccc1-c1nc2n[nH]nc2c(=O)[nH]1
inactive: locus YAL013W, strain DEP1, hits give low values 0.99 | locus YAL021C, strain ccr4, hits give low values 0.965 | locus YAL026C, strain drs2, hits give low values 1.02 | locus YAL030W, strain snc1, hits give low values 0.995 | locus YAL040C, strain CLN3, hits give low values 1.05 | locus YBL061C, strain skt5, hits give low values 1 | locus YBR009C, strain hhf1, hits give low values 1.03 | locus YBR021W, strain FUR4, hits give low values 0.996 | locus YBR023C, strain chs3, hits give low values 1 | locus YBR171W, strain sec66, hits give low values 1.01 | locus YBR229C, strain ROT2, hits give low values 1 | locus YBR231C, strain swc5, hits give low values 1.02 | locus YBR279W, strain paf1, hits give low values 1.01 | locus YCL011C, strain gbp2, hits give low values 1.01 | locus YCL016C, strain dcc1, hits give low values 1.01 | locus YCL029C, strain bik1, hits give low values 1.01 | locus YCL061C, strain MRC1 (second series), hits give low values 0.993 | locus YCL061C, strain MRC1, hits give low values 1 | locus YCL069W, strain vba3, hits give low values 0.992 | locus YCR088W, strain abp1, hits give low values 1 | locus YDL005C, strain med2, hits give low values 1 | locus YDL035C, strain GPR1, hits give low values 1.02 | locus YDL040C, strain nat1, hits give low values 0.991 | locus YDL074C, strain BRE1, hits give low values 1.01 | locus YDL101C, strain DUN1, hits give low values 1.01 | locus YDL134C, strain PPH21, hits give low values 1.01 | locus YDL185W, strain tfp1, hits give low values 1.01 | locus YDL192W, strain arf1, hits give low values 1.01 | locus YDR001C, strain nth1, hits give low values 0.998 | locus YDR069C, strain doa4, hits give low values 1.02 | locus YDR101C, strain arx1, hits give low values 1 | locus YDR137W, strain rgp1, hits give low values 1 | locus YDR159W, strain sac3, hits give low values 1.03 | locus YDR162C, strain NBP2, hits give low values 1.01 | locus YDR195W, strain ref2 1.04 | locus YDR297W, strain sur2, hits give low values 1 | locus YDR318W, strain mcm21, hits give low values 1.01 | locus YDR334W, strain swr1, hits give low values 1.01 | locus YDR335W, strain msn5, hits give low values 1 | locus YDR363W, strain ESC2, hits give low values 0.985 | locus YDR388W, hits give low values 1.02 | locus YDR392W, strain spt3, hits give low values 0.956 | locus YDR502C, strain sam2, hits give low values 1.01 | locus YEL003W, strain gim4, hits give low values 1.01 | locus YEL037C, strain rad23, hits give low values 0.998 | locus YEL061C, strain CIN8 (second series), hits give low values 1 | locus YEL061C, strain CIN8, hits give low values 1.01 | locus YER002W, strain NOP16, hits give low values 1.01 | locus YER015W, strain faa2, hits give low values 1.01 | locus YER016W, strain bim1, hits give low values 1.01 | locus YER110C, hits give low values 1.01 | locus YER111C, strain swi4, hits give low values 1.01 | locus YER155C, strain BEM2 (second series), hits give low values 1.05 | locus YER155C, strain BEM2, hits give low values 1 | locus YER167W, strain BCK2, hits give low values 1.01 | locus YFR010W, strain ubp6, hits give low values 1.01 | locus YGL078C, strain dbp3, hits give low values 1.01 | locus YGL086W, strain mad1, hits give low values 1 | locus YGL167C, strain pmr1, hits give low values 1.01 | locus YGL173C, strain kem1, hits give low values 1.01 | locus YGL227W, strain vid30, hits give low values 1.01 | locus YGL240W, strain doc1, hits give low values 1.05 | locus YGL248W, strain PDE1, hits give low values 0.981 | locus YGL253W, strain hxk2, hits give low values 1.01 | locus YGR078C, strain PAC10, hits give low values 1.01 | locus YGR135W, strain pre9, hits give low values 1.01 | locus YGR229C, strain SMI1, hits give low values 1.01 | locus YGR252W, strain gcn5, hits give low values 1.03 | locus YHR013C, strain ard1, hits give low values 0.978 | locus YHR027C, strain rpn1, hits give low values 1 | locus YHR030C, strain SLT2, hits give low values 1 | locus YHR079C, strain IRE1 (second series), hits give low values 1.01 | locus YHR094C, strain hxt1, hits give low values 1.02 | locus YHR129C, strain ARP1, hits give low values 1 | locus YHR142W, strain chs7, hits give low values 0.953 | locus YHR200W, strain rpn10, hits give low values 1.01 | locus YIL066C, strain RNR3, hits give low values 1 | locus YIL073C, strain SPO22, hits give low values 1.08 | locus YIL125W, strain kgd1, hits give low values 1 | locus YIR030C, strain dcg1, hits give low values 1.01 | locus YJL092W, strain hpr5, hits give low values 1 | locus YJL095W, strain BCK1 (second series), hits give low values 1.01 | locus YJL095W, strain BCK1, hits give low values 0.994 | locus YJL115W, strain asf1, hits give low values 1 | locus YJL129C, strain trk1, hits give low values 0.992 | locus YJL134W, strain LCB3, hits give low values 1.01 | locus YJL154C, strain vps35, hits give low values 0.999 | locus YJL164C, strain tpk1, hits give low values 0.987 | locus YJL166W, strain qcr8, hits give low values 1.01 | locus YJL168C, strain set2, hits give low values 1.01
